The values below come from ChEMBL document CHEMBL1157539, “Thousands of chemical starting points for antimalarial lead identification” (Nature, 2010).

Structures are written as SMILES.

Usually Inhibition stands for the share of the control response that was lost under treatment.

In the test the test system is Plasmodium falciparum. Description: GSK_TCMDC: Inhibition of Plasmodium falciparum Dd2 in whole red blood cells, using parasite LDH activity as an index of growth. Test compounds present at 2uM. It is filed as functional.
Regarding `COc1ccc2nc3cc(Cl)ccc3c(NCCCCCCNc3c4ccc(Cl)cc4nc4ccc(OC)cc34)c2c1.Cl.Cl.Cl.Cl`, the Inhibition amounted to 79%. As for `O=C(C1COc2ccccc2O1)N(CCCn1ccnc1)Cc1csc(-c2ccc(CNCc3ccccc3)cc2)n1.O=C(O)C(F)(F)F` (stereo unspecified), the figure is 18%.

In the case of `COc1ccc(CN(C)CCCc2ccc(NC(=O)Cc3ccc4nc(-c5ccccc5)ccc4c3)cc2)cc1OC`, the Inhibition turned out to be 0%. In turn, `CC(=O)c1cccc(S(=O)(=O)NCCCNc2nc3cc(C)cc(C)c3cc2C#N)c1` showed an Inhibition of 75%. As for `COc1cccc(NC(=O)c2cc(Br)cc(N3CCN(c4ccncc4)CC3)c2)c1.O=C(O)C(F)(F)F`, the figure is 79%; as for `CN1CCN(c2ccnc3ccc(NC(=O)Nc4ccc(Cl)c(Cl)c4)cc23)CC1`, 17%. Regarding `CCCNCc1ccc(-c2ccc(CN(Cc3cnc(C)cn3)C(=O)/C=C/c3ccccc3C)cc2)nc1.O=C(O)C(F)(F)F`, the Inhibition was 15%. For `OC(CNCc1ccccc1OCc1ccccc1)c1cccc(Cl)c1` (stereo unspecified) the value was 100%. As for `Cc1cc(N[C@@H](CC(C)C)C(=O)Nc2ccccc2)nc(NCCc2ccc(F)cc2)n1.O=C(O)C(F)(F)F`, the Inhibition turned out to be 94%. Take `COc1c(C2CCN(CCCCNC(=O)c3noc(-c4ccc(C#N)cc4)n3)CC2)ccc2c1CCCC2`: the Inhibition was determined as 0%. Molecule `COc1ccc(-c2cccc(NC(=O)c3cccc(C#N)c3)c2)cc1CN1CCNCC1.O=C(O)C(F)(F)F` yielded an Inhibition of 15%. In the case of `CCNc1cc(C(=O)N[C@@H](Cc2ccccc2)[C@H](O)CN[C@H](C)c2ccccc2)cc(N2CCCC2=O)c1`, the Inhibition is 99%. Molecule `Cl.Clc1ccc(OCCC2CCN(CCCCCCCN3CCC(CCOc4ccc(Cl)c(Cl)c4)CC3)CC2)cc1Cl` displayed an Inhibition of 82%. `COc1cc(Cc2cnc(N)nc2N)cc(OCCCOc2ccccc2)c1OC` had an Inhibition of 2%.

`COc1ccc2nc(N3CCN(C(=O)OC(C)(C)C)CC3)nc(NCCCc3ccccc3)c2c1` returned an Inhibition of 95%. Take `CN1CCCN(Cc2cccc(-c3cccc(NS(=O)(=O)c4cccc5cccnc45)c3)c2)CC1.O=C(O)C(F)(F)F`: the Inhibition was determined as 74%. As for `Cl.N=C1C=C(N)C(=O)c2ccccc21`, the figure is 85%. For `COc1ccc(CNc2nc(NCc3ccc(C(F)(F)F)cc3)c3cc(OC)c(OC)cc3n2)cc1OC` the value was 100%; for `O=C(/C=C/c1ccc(I)cc1)NCCCCCN1CCC(c2c[nH]c3ccccc23)CC1`, 2%.

Consider `COc1ccc(CCn2c(=N)c(C(=O)NCc3ccccc3)cc3c(=O)n4ccccc4nc32)cc1`, for which the Inhibition amounted to 18%. `COc1ccccc1N1CCN(C(C(=O)NCc2ccc3c(c2)OCO3)c2ccc3c(c2)OCCCO3)CC1` (stereo unspecified) had an Inhibition of 13%. `Cc1cc(C(=O)CN2C(=O)NC3(CCCc4ccccc43)C2=O)c(C)n1Cc1ccco1` (stereo unspecified): the Inhibition is recorded as 0%. `Cc1cccc(/C=C/C(=O)NC2CCC(N3CCC(c4ccccc4C)CC3)CC2)c1` (stereo unspecified) returned an Inhibition of 20%. For `CCN(CC)CC(O)CNc1c2ccc([N+](=O)[O-])cc2nc2cc(OC)c(OC)cc12.Cl` (stereo unspecified) the value was 100%; for `CCC[C@@H](/C=N/N(C)C(=O)OC(C)(C)C)NC(=O)[C@H](CC(C)C)NC(=O)c1cc2cccc(OC)c2o1`, 61%. As to `O=C(O)C(F)(F)F.c1cc(CNCCN2CCNCC2)cc(-c2ccc(-c3nc4ccccc4[nH]3)cc2)c1`, the Inhibition came to 11%. On to `O=C(C=Cc1cn(-c2ccccc2)nc1-c1cccs1)N1CCN(c2ccncc2)CC1`, for which the Inhibition was found to be 61%.

In turn, `Cc1noc(C)c1-c1cccc(CNCc2ccc(-c3cccc(-c4nc5cccc(C)c5[nH]4)c3)cc2)c1.O=C(O)C(F)(F)F` came in with an Inhibition of 94%.

For `Cc1ccccc1C(=O)Nc1cccc(-c2nc3ncccn3c2C)c1`, the Inhibition was 94%.

`Cl.Nc1ccc(Nc2ccnc3ccc(C(F)(F)F)cc23)cc1O` returned an Inhibition of 59%. As to `CN1CCN(CC(=O)Nc2ccc(-c3csc(-c4nc5ccccc5[nH]4)c3)cc2)CC1`, the Inhibition worked out at 46%. `O=C(Nc1ccccc1F)NC1CCN(c2ccnc(Nc3ccc(F)cc3)n2)C1` (stereo unspecified): the Inhibition worked out at 74%.

As for `CCN(CC)C(=O)C1CCCN(c2cc(C)nc(Nc3ccc(Cl)cc3)n2)C1` (stereo unspecified), the Inhibition was 64%.

In turn, `CN(c1ccc(NC(=O)Nc2cc(C(F)(F)F)ccc2F)cc1)c1ccnc(NCCN2CCOCC2)n1.O=C(O)C(F)(F)F` displayed an Inhibition of 73%.

The molecule `O=S(=O)(Nc1cccc(CCN2CCC(N3CCCCC3)CC2)c1)c1ccc(Cl)cc1` returned an Inhibition of 23%. For `CN(C)CCNC(=O)c1csc(Nc2ccc(Cl)c(Cl)c2)n1` the value was 100%.
